The record followed here is PubChem BioAssay (Tox21).

Assay [1] has as its target Acetylcholinesterase (Homo sapiens) (UniProt P22303). Nature of the assay: Acetylcholinesterase (AChE) small molecule antagonists: enzyme-based qHTS assay (AID 1347397; calls by dose curve; also: nearly all actives have a fitted effect of over 55% in size). Particulars: Potency: AChE enzyme activity inhibition. The method, boiled down: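 Tox21 library chemicals are tested in qHTS format against recombinant human AChE. The enzyme, dispensed at 50 mU/mL, sits with compound for 30 min at room temperature. A DTNB–acetylthiocholine cocktail follows, and colour is read after 10 min.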

Assay [2] has the same target. Nature of the assay: Acetylcholinesterase (AChE) small molecule antagonists: enzyme-based qHTS assay with human liver microsomes (AID 1347399; calls by dose curve; also: nearly all actives have a fitted effect of over 60% in size). Conditions: Potency: qHTS inhibition. The method, boiled down: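 Recombinant human AChE (50 mU/mL in the enzyme mix) and human liver microsomes (0.25 mg/mL final) were preincubated with compound and NADPH (0.25 mg/mL final) for 30 min at 37 C. Acetylthiocholine/DTNB was then added; thiocholine was read colorimetrically after 10 min at room temperature.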
For orientation: qHTS replaces the single test concentration by a dilution series.

For assay [3], the target named is Cytochrome P450 2D6 (Homo sapiens) (UniProt P10635). Nature of the assay: Cytochrome P450 Family 2 Subfamily D Member 6 (CYP2D6) small molecule antagonists: luciferase reporter qHTS assay (AID 1671196). Also: nearly all actives have a fitted effect of over 50% in size. Also: potency is read from the fitted curve at half-maximal effect. The method, boiled down:
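CYP2D6 activity was followed as luminescence from its luciferin product after a 1 h NADPH-driven reaction at room temperature. Enzyme-substrate mix and compound were pre-incubated for 10 min, and the signal was read 20 min after adding detection reagent.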
On the technique in general: A reporter such as luciferase makes a cellular process visible.

The target of assay [4] is Cytochrome P450 2C9 (Homo sapiens) (UniProt P11712). Nature of the assay: Cytochrome P450 Family 2 Subfamily C Member 9 (CYP2C9) small molecule antagonists: luciferase reporter qHTS assay (AID 1671198). Also: nearly all actives have a fitted effect of over 50% in size. Also: potency is read from the fitted curve at half-maximal effect. The method, boiled down: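 CYP2C9 activity was measured with a P450-Glo proluciferin substrate. Enzyme–substrate mix was held with compound for 10 min at room temperature, then NADPH regeneration solution was added for 1 h at 37C. Luciferin product was read as luminescence.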
Sequence of Cytochrome P450 2C9 (Homo sapiens) (P11712 whole entry, looked up): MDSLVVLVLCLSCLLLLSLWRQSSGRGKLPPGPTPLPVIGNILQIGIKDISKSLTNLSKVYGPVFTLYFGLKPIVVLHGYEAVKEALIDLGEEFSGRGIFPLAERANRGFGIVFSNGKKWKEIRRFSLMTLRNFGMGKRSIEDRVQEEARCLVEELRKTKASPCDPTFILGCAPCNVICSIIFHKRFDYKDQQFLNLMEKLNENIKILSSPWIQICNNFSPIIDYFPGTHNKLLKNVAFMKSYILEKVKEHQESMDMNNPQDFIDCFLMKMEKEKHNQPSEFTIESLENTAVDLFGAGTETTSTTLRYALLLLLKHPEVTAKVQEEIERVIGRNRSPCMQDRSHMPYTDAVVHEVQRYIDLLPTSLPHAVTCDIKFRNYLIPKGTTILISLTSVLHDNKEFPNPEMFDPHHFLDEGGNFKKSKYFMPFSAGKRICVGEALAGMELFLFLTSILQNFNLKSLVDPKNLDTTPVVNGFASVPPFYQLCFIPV

Assay [5] concerns the target Cytochrome P450 1A2 (Homo sapiens) (UniProt P05177). Nature of the assay: Cytochrome P450 Family 1 Subfamily A Member 2 (CYP1A2) small molecule antagonists: luciferase reporter qHTS assay (AID 1671199). Also: nearly all actives have a fitted effect of over 50% in size. Also: potency is read from the fitted curve at half-maximal effect. The method, boiled down: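 Luminescence from luciferin formed by CYP1A2 from a proluciferin substrate, read 20 min after detection reagent. Compound was pre-incubated 10 min with enzyme-substrate, and reaction started with NADPH regeneration solution for 1 h at room temperature; furafylline control.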

Assay [6] addresses Voltage-gated inwardly rectifying potassium channel KCNH2 (Homo sapiens) (UniProt Q12809). Nature of the assay: Human Ether-a-go-go-Related Gene (hERG) channel small molecule antagonists: fluorescence cell-based qHTS assay (AID 1671200). Also: nearly all actives have a fitted effect of over 50% in size. Also: potency is read from the fitted curve at half-maximal effect. Summed up:
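In this thallium-flux screen, overnight-cultured U2OS cells bearing the channel are dye-loaded in darkness for an hour, rested 10 min at room temperature, and then monitored kinetically at 480/540 nm for two minutes post-stimulus.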
(In general: The hERG channel carries a current that helps repolarise heart muscle cells.)

In assay [7] the target is Cytochrome P450 3A4 (Homo sapiens) (UniProt P08684). The assay is described as follows: Cytochrome P450 Family 3 Subfamily A Member 4 (CYP3A4) small molecule antagonists: luciferase reporter qHTS assay (AID 1671201). Also: nearly all actives have a fitted effect of over 50% in size. Also: potency is read from the fitted curve at half-maximal effect. Summed up: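 CYP3A4 activity was followed with a P450-Glo proluciferin substrate. Test compounds in DMSO were preincubated 10 min; NADPH regeneration then ran 1 h, and light output was read 20 min after detection reagent.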
Sequence of Cytochrome P450 3A4 (Homo sapiens) (P08684 whole entry, looked up): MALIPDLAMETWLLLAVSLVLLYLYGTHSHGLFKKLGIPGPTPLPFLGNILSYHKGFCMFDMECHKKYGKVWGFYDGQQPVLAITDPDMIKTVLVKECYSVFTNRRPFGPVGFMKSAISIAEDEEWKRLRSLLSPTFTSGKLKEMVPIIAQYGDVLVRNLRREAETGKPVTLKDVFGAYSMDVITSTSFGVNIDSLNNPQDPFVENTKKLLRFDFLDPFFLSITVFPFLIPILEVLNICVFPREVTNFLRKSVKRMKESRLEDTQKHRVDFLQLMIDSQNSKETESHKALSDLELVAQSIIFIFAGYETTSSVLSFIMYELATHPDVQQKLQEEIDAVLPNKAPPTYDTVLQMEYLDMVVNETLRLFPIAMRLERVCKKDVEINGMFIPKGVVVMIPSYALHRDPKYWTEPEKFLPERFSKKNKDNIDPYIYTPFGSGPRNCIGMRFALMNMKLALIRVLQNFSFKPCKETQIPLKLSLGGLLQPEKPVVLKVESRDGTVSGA

Assay [8] concerns the target Cytochrome P450 2C19 (Homo sapiens) (UniProt P33261). The assay is described as follows: Cytochrome P450 Family 2 Subfamily C Member 19 (CYP2C19) small molecule antagonists: luciferase reporter qHTS assay (AID 1671197). Also: nearly all actives have a fitted effect of over 65% in size. Also: potency is read from the fitted curve at half-maximal effect. The method, boiled down: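 First, compounds are pinned into enzyme-substrate mix and held 10 min at room temperature. Second, NADPH regeneration solution is added and plates incubate 1 h at 37C. Third, detection reagent is added and luminescence read after 20 min.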

Structures are written as SMILES. Inconclusive results are not listed. Active and inactive are the calls of the source. Unless noted, calls follow the shape of the dose curve; as a rule, active = well fitted curve in the direction sought with a large enough effect in the repeat runs; inconclusive = weak or mixed curves; inactive = no such curve, though single readings can be large; an effect the other way counts as inactive or inconclusive.

Sequence of Voltage-gated inwardly rectifying potassium channel KCNH2 (Homo sapiens) (Q12809 whole entry, looked up): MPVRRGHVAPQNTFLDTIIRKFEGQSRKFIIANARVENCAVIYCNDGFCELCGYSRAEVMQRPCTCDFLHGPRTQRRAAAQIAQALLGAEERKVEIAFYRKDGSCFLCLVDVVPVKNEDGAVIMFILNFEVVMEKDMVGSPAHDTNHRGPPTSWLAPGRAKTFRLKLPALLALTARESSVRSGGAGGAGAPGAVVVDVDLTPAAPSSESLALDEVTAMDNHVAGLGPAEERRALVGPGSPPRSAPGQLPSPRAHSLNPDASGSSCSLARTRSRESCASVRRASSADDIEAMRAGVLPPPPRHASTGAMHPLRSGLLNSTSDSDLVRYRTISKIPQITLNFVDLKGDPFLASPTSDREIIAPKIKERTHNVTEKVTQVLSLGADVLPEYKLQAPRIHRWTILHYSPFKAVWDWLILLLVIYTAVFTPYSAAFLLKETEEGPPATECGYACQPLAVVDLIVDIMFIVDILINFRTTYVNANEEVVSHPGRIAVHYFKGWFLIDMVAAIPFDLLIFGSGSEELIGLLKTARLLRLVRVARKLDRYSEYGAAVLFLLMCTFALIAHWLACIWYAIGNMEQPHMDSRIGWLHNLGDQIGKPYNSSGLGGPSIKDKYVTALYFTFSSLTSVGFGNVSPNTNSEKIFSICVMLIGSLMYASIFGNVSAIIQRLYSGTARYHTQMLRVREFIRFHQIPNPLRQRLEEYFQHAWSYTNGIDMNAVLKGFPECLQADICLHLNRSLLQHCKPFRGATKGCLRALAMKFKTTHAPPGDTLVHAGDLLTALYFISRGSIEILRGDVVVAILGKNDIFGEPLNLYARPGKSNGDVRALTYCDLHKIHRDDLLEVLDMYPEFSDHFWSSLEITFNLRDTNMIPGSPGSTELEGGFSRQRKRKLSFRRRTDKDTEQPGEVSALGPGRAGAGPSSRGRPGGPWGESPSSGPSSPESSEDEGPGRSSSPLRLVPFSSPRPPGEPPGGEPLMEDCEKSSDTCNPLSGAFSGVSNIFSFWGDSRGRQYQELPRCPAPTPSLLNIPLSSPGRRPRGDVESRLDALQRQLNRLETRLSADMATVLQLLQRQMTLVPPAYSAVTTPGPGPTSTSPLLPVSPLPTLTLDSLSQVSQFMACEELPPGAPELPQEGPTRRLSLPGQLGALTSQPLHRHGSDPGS
Sequence of Cytochrome P450 1A2 (Homo sapiens) (P05177 whole entry, looked up): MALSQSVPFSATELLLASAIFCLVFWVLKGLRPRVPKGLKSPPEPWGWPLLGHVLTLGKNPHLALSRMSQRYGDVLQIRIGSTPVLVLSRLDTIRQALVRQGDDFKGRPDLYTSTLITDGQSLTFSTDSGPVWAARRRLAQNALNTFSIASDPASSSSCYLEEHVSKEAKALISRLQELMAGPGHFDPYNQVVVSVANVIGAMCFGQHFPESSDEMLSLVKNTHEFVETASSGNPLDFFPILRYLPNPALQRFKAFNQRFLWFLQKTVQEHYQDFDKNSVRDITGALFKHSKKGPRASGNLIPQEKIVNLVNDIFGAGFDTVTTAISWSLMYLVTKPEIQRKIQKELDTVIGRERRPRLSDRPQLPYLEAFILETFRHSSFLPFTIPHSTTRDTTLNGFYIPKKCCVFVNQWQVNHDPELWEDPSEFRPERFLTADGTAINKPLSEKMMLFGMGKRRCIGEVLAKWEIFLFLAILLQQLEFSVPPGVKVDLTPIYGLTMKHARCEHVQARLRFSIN
Sequence of Acetylcholinesterase (Homo sapiens) (P22303 whole entry, looked up): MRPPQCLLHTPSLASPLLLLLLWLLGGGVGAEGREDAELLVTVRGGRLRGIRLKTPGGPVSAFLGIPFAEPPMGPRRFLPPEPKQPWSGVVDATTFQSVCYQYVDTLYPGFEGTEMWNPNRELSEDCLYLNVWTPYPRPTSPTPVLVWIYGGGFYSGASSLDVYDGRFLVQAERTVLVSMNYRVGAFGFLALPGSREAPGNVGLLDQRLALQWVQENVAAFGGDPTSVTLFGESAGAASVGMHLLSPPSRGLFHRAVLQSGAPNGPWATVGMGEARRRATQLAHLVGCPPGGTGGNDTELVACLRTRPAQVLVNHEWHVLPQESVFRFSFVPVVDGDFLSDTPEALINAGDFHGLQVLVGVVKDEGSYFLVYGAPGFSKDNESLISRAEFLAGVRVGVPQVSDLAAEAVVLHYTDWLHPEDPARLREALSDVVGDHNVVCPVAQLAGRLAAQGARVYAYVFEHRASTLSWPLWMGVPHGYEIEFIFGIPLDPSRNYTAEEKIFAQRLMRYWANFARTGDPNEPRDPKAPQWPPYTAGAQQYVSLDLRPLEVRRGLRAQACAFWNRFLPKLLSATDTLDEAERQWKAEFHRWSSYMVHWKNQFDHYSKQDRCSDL
Sequence of Cytochrome P450 2C19 (Homo sapiens) (P33261 whole entry, looked up): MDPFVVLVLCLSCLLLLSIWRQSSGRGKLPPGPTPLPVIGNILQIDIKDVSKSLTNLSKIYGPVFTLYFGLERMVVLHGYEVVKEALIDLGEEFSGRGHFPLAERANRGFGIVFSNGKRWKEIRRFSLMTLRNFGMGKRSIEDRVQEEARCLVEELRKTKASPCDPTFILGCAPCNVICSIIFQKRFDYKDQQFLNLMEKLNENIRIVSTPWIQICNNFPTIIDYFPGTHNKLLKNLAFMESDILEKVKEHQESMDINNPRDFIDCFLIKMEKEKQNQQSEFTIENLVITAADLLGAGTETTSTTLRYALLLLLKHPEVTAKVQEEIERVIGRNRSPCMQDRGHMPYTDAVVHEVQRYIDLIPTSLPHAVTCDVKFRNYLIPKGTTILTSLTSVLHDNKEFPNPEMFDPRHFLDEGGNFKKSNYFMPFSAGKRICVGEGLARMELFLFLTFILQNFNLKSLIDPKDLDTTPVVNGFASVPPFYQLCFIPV
Sequence of Cytochrome P450 2D6 (Homo sapiens) (P10635 whole entry, looked up): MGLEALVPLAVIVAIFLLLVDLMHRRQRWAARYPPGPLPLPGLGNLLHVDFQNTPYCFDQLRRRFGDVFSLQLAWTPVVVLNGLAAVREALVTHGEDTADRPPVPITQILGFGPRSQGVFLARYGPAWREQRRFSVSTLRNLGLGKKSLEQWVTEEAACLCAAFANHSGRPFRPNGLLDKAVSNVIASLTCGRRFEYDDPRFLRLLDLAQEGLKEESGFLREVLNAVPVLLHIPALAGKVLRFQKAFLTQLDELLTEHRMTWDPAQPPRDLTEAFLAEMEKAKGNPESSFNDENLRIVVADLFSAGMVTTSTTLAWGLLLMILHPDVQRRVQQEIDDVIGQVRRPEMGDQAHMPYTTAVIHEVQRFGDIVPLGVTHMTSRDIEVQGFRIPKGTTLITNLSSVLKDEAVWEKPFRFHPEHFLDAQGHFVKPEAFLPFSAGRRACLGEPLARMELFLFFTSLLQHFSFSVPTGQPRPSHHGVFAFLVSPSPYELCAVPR

For `Nc1ccc(Cl)cc1C(=O)c1ccccc1F`, the Potency entry in assay [1], in assay [2], in assay [3], in assay [6] and in assay [7] was “inactive” throughout. The Potency was 17.4 µM (active) in assay [4] and 15.5 µM (active) in assay [5].

As to `N#Cc1c2ccccc2cc2ccccc12`, the Potency result in assay [1], in assay [2], in assay [3], in assay [8], in assay [6] and in assay [7] was “inactive” throughout. Further, the Potency in assay [5] was 0.2 µM (active).

As to `COCCC#N`, the Potency entry in assay [1], in assay [2], in assay [3], in assay [8], in assay [4] and in assay [5] was “inactive” each time. Also, the Potency result in assay [6] and in assay [7] was “inactive” each time.

In the case of `O=Cc1ccccc1`, the Potency result in assay [1], in assay [2], in assay [3], in assay [8], in assay [4] and in assay [5] was “inactive” in each case. In addition, the Potency entry in assay [6] and in assay [7] was “inactive” each time.

Turning to `Cc1cccc(Cc2cnc[nH]2)c1C`, the Potency result in assay [1], in assay [2] and in assay [6] was “inactive” in each case. Besides, the Potency is 2.45 µM (active) in assay [3], 2.19 µM (active) in assay [8], 0.347 µM (active) in assay [4] and 0.911 µM (active) in assay [5].

`Cc1cc(C2CC2)nc(Nc2ccccc2)n1`: the Potency result in assay [1], in assay [2], in assay [6] and in assay [7] was “inactive” each time. Further, the figures for the Potency in assay [4] and in assay [5] were 63.3 µM (active) and 2.52 µM (active), respectively.

In the case of `C=Cc1cccc(CCl)c1`, the Potency entry in assay [1], in assay [2], in assay [3], in assay [4], in assay [6] and in assay [7] was “inactive” throughout.

As for `O=[N+]([O-])c1cccc2cccc([N+](=O)[O-])c12`, the Potency entry in assay [1], in assay [2], in assay [3], in assay [4] and in assay [6] was “inactive” throughout.

`COc1ccc2c(c1OC)C(=O)O[C@@H]2[C@H]1c2cc3c(cc2CCN1C)OCO3`: the Potency entry in assay [1] and in assay [2] was “inactive” throughout. The Potency in assay [3] was 35.2 µM (active); in assay [4] it was 5.58 µM (active); in assay [5], 31.4 µM (active); in assay [6] it was 21.7 µM (active).

Turning to `CC(Cc1ccc(OCC(=O)O)cc1)NCC(O)c1csc(C(F)(F)F)n1` (centres undefined), the Potency result in assay [1], in assay [2], in assay [8], in assay [4], in assay [6] and in assay [7] was “inactive” each time. Further, the Potency in assay [5] was 35.6 µM (active).

As for `CCOP(=S)(OCC)Oc1cc(C)nc(N(CC)CC)n1`, the Potency result in assay [1], in assay [2] and in assay [6] was “inactive” throughout. In addition, the Potency in assay [3] is 50.2 µM (active); in assay [8], 0.399 µM (active); in assay [4], 11.2 µM (active); in assay [5] it was 3.56 µM (active); in assay [7] it was 0.633 µM (active).

As to `S=C=Nc1ccccc1`, the Potency entry in assay [1], in assay [2] and in assay [6] was “inactive” each time. The Potency in assay [3] was 73.3 µM (active); in assay [8], 36.7 µM (active); in assay [4], 65.3 µM (active); in assay [5], 32.7 µM (active); in assay [7] it was 32.7 µM (active).

As to `CC[C@]1(O)CC[C@H]2[C@@H]3CCC4=CCCC[C@@H]4[C@H]3CC[C@@]21C`, the Potency entry in assay [1], in assay [2], in assay [3] and in assay [6] was “inactive” throughout. The Potency in assay [8] was 12.3 µM (active).

Consider `CC[C@H](C)[C@H]1O[C@]2(C=C[C@@H]1C)C[C@@H]1C[C@@H](C/C=C(\C)[C@@H](O[C@H]3C[C@H](OC)[C@@H](O[C@H]4C[C@H](OC)[C@@H](NC)[C@H](C)O4)[C@H](C)O3)[C@@H](C)/C=C/C=C3\CO[C@@H]4[C@H](O)C(C)=C[C@@H](C(=O)O1)[C@]34O)O2`, for which the Potency entry in assay [1], in assay [2] and in assay [6] was “inactive” throughout. In addition, the Potency in assay [3] was 63.3 µM (active); in assay [8] it was 35.6 µM (active); in assay [4] it was 35.6 µM (active); in assay [5] it was 35.6 µM (active); in assay [7] it was 1.59 µM (active).

As to `ClSC(Cl)(Cl)Cl`, the Potency result in assay [1], in assay [2], in assay [8], in assay [6] and in assay [7] was “inactive” in each case. The Potency is 10.1 µM (active) in assay [3] and 31.8 µM (active) in assay [4].

Take `N#CSCc1ccccc1`: the Potency entry in assay [1], in assay [2] and in assay [6] was “inactive” in each case. The Potency was 45 µM (active) in assay [3], 71.3 µM (active) in assay [8] and 80 µM (active) in assay [5].

With `C[C@H]1[C@H](c2ccc(Cl)cc2)SC(=O)N1C(=O)NC1CCCCC1`, the Potency result in assay [1], in assay [2] and in assay [3] was “inactive” throughout. Further, the Potency is 5.03 µM (active) in assay [8]; 10 µM (active) in assay [4]; 35.6 µM (active) in assay [5]; 38.9 µM (active) in assay [6]; 7.96 µM (active) in assay [7].

For `CC(Cc1ccc2c(c1)OCO2)NO` (centres undefined), the Potency result in assay [1], in assay [2] and in assay [6] was “inactive” each time. In addition, the Potency in assay [3] was 38.6 µM (active); in assay [8], 48.6 µM (active); in assay [4], 34.4 µM (active); in assay [5] it was 6.11 µM (active).
